Inconclusive results are not listed. The source holds several records for some structures; these can differ, active in one and inactive in another. The source made the active and inactive calls. Calls follow the shape of the dose curve; as a rule, active = well fitted curve in the direction sought with a large enough effect; inconclusive = small, poorly fitted or top-dose-only effect, or another doubt; inactive = no such curve, though single readings can be large; an effect the other way counts as inactive or inconclusive.
Experiments:
MCC-13 = experiment: qHTS assay to identify novel small-molecules to repurpose for Merkel cell carcinoma treatment (AID 1296009); settings: MCC and control cell lines, CellTiter-Glo viability, 72 h; series mostly up to 46 µM; also: nearly all actives have a fitted effect of over 60% in size
Outline: (§1)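 Cell viability measured by CellTiter-Glo following 72 hr compound treatment at 37 degree celsius, with NPC and MIPE libraries tested in 8- and 11-point concentration series.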

MCC-26 = experiment: as above; settings: MCC and control cell lines, CellTiter-Glo viability, 72 h; series mostly up to 46 µM
Outline: as §1

MKL-1 = experiment: as above; settings: MCC and control cell lines, CellTiter-Glo viability, 72 h; series mostly up to 46 µM
Outline: as §1

WaGa = experiment: as above; settings: MCC and control cell lines, CellTiter-Glo viability, 72 h; series mostly up to 46 µM
Outline: as §1

C33A = experiment: Primary qHTS to identify gynecologic anti-cancer compounds using libraries of approved drugs and bioactive compounds (AID 1345084); settings: Gynecologic cancer cell panel viability, ATPlite luminescence, 48 h; series mostly up to 57.5 µM; also: nearly all actives have a fitted effect of over 55% in size
Outline: (§2)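 Cytotoxicity screen measuring ATP content by luciferase luminescence. Each compound is applied at five concentrations for 48 h at 37 C with 5% CO2.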

CAOV3 = experiment: as above; settings: Gynecologic cancer cell panel viability, ATPlite luminescence, 48 h; series mostly up to 57.5 µM
Outline: as §2

CASKI = experiment: as above; settings: Gynecologic cancer cell panel viability, ATPlite luminescence, 48 h; series mostly up to 57.5 µM
Outline: as §2

Es-2 = experiment: as above; settings: Gynecologic cancer cell panel viability, ATPlite luminescence, 48 h; series mostly up to 57.5 µM
Outline: as §2

HeLa = experiment: as above; settings: Gynecologic cancer cell panel viability, ATPlite luminescence, 48 h; series mostly up to 57.5 µM
Outline: as §2

Hek293T = experiment: as above; settings: Gynecologic cancer cell panel viability, ATPlite luminescence, 48 h, control line for the selectivity index; series mostly up to 57.5 µM
Outline: as §2

JEG-3 = experiment: as above; settings: Gynecologic cancer cell panel viability, ATPlite luminescence, 48 h; series mostly up to 57.5 µM
Outline: as §2

OV90 = experiment: as above; settings: Gynecologic cancer cell panel viability, ATPlite luminescence, 48 h; series mostly up to 57.5 µM
Outline: as §2

PA-1 = experiment: as above; settings: Gynecologic cancer cell panel viability, ATPlite luminescence, 48 h; series mostly up to 57.5 µM
Outline: as §2

SKOV3 = experiment: as above; settings: Gynecologic cancer cell panel viability, ATPlite luminescence, 48 h; series mostly up to 57.5 µM
Outline: as §2

Tov-21-G = experiment: as above; settings: Gynecologic cancer cell panel viability, ATPlite luminescence, 48 h; series mostly up to 57.5 µM
Outline: as §2

Tov112D = experiment: as above; settings: Gynecologic cancer cell panel viability, ATPlite luminescence, 48 h; series mostly up to 57.5 µM
Outline: as §2

[1] = Drug repurposing screens with cells derived from glioblastoma tumor samples (AID 1345199); settings: GBM patient neurospheres viability, ATP luminescence, 48 h; also: nearly all actives have a fitted effect of over 40% in size
Outline: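 Primary testing used CD133+ neurospheres from four GBM patients, seven concentrations, 48 h exposure and ATP-based viability; confirmation added three slower-growing patient lines.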

UISO = experiment: qHTS assay to identify novel small-molecules to repurpose for Merkel cell carcinoma treatment (AID 1296009); settings: MCC and control cell lines, CellTiter-Glo viability, 72 h; series mostly up to 46 µM; also: nearly all actives have a fitted effect of over 60% in size
Outline: as §1

MKL-2 = experiment: as above; settings: MCC and control cell lines, CellTiter-Glo viability, 72 h; series mostly up to 46 µM
Outline: as §1

NIH3T3 = experiment: as above; settings: MCC and control cell lines, CellTiter-Glo viability, 72 h; at 44.8 µM (top of the series) unless noted
Outline: as §1

[2] = at 46.1 µM (top of the series), tumour line C
[3] = at 45.9 µM (top of the series), tumour line B
[4] = at 45.9 µM (top of the series), tumour line D
[5] = at 46 µM (top of the series), tumour line A
% is scaled to controls: 0 for no effect and ±100 for the full control effect; potency is read from the fitted curve at half-maximal effect.

COc1cc(N)c(Cl)cc1C(=O)NC1CCN(CCCOc2ccc(F)cc2)CC1OC (configuration not stated)
inactive: Potency (MCC-13) | Potency (MCC-26) | Potency (MKL-1) | Potency (WaGa) | Potency (C33A) | Potency (CAOV3) | Potency (CASKI) | Potency (Es-2) | Potency (HeLa) | Potency (Hek293T) | Potency (JEG-3) | Potency (PA-1) | Potency (SKOV3) | Potency (Tov-21-G) | Potency (Tov112D) | activity, negative = cell killing ([1]; at 20 µM (top of the series), tumour line C) -1.31% | activity, negative = cell killing ([1]; at 21.2 µM (top of the series), tumour line B) -11.4%
active: Potency (OV90) 25.1 µM | Potency ([1]; tumour line A) 5.62 µM

Cc1c(C)n(Cc2ccccc2)c2ccc(C(=O)OCCN(C)C)cc12
active: Potency ([1]; tumour line A) 11.2 µM | Potency ([1]; tumour line D) 10 µM
inactive: Potency (MCC-13) | Potency (MCC-26) | Potency (MKL-1) | Potency (UISO) | Potency (WaGa) | Potency (C33A) | Potency (CASKI) | Potency (Es-2) | Potency (HeLa) | Potency (Hek293T) | Potency (JEG-3) | Potency (OV90) | Potency (Tov-21-G) | Potency (Tov112D) | activity, negative = cell killing [1, 2] -16.7%

OC[C@H]1O[C@@H](n2cnc3c(=S)nc[nH]c32)[C@H](O)[C@@H]1O
active: Potency (MCC-13) 2.11 µM | Potency (WaGa) 0.237 µM | Potency (C33A) 7.94 µM | Potency (CASKI) 2.24 µM | Potency (Es-2) 3.55 µM | Potency (HeLa) 3.16 µM | Potency (Hek293T) 10 µM | Potency (JEG-3) 2.51 µM | Potency (OV90) 8.91 µM | Potency (PA-1) 5.01 µM | Potency (Tov-21-G) 0.891 µM | Potency ([1]; tumour line A) 1.41 µM
inactive: Potency (MCC-26) | Potency (MKL-2) | Potency (CAOV3) | Potency (SKOV3) | activity, negative = cell killing [1, 3] -25.4%

COc1ccc(CN2CCN(C(c3ccc(F)cc3)c3ccc(F)cc3)CC2)c(OC)c1OC
active: Potency ([1]; tumour line A) 3.16 µM | Potency ([1]; tumour line D) 11.2 µM
inactive: Potency (MCC-13) | Potency (MCC-26) | Potency (C33A) | Potency (CAOV3) | Potency (CASKI) | Potency (Es-2) | Potency (HeLa) | Potency (Hek293T) | Potency (JEG-3) | Potency (OV90) | Potency (PA-1) | Potency (SKOV3) | Potency (Tov-21-G) | Potency (Tov112D) | activity, negative = cell killing [1, 2] -24.3%

c1ccc(OCc2ccc(CCCN3CCOCC3)cc2)cc1
inactive: Potency (MCC-13) | Potency (MCC-26) | Potency (MKL-1) | Potency (C33A) | Potency (CAOV3) | Potency (CASKI) | Potency (Es-2) | Potency (HeLa) | Potency (JEG-3) | Potency (PA-1) | Potency (SKOV3) | Potency (Tov-21-G) | Potency (Tov112D)

O=c1ccc2ccccc2o1
inactive: Potency (MCC-13) | Potency (MKL-1) | Potency (MKL-2) | outcome (NIH3T3) | Potency (UISO) | Potency (WaGa) | Potency (C33A) | Potency (CAOV3) | Potency (CASKI) | Potency (Es-2) | Potency (HeLa) | Potency (Hek293T) | Potency (JEG-3) | Potency (OV90) | Potency (PA-1) | Potency (SKOV3) | Potency (Tov-21-G) | Potency (Tov112D) | activity, negative = cell killing [1, 3] -10.7% | activity, negative = cell killing [1, 4] -11.2% | activity, negative = cell killing [1, 5] -35.1% | activity, negative = cell killing [1, 2] 13.9%

CC(=O)Oc1ccc2c(c1)CC[C@@H]1[C@@H]2CC[C@]2(C)[C@@H](O)CC[C@@H]12
inactive: Potency (MCC-13) | Potency (MCC-26) | Potency (C33A) | Potency (CAOV3) | Potency (CASKI) | Potency (Es-2) | Potency (Hek293T) | Potency (JEG-3) | Potency (OV90) | Potency (SKOV3) | Potency (Tov-21-G) | activity, negative = cell killing [1, 2] -5.95%
active: Potency (HeLa) 6.31 µM | Potency ([1]; tumour line A) 12.6 µM

c1ccc(-c2ccc(C(c3ccccc3)n3ccnc3)cc2)cc1 (configuration not stated)
active: Potency ([1]; tumour line A) 3.55 µM | Potency ([1]; tumour line D) 11.2 µM
inactive: Potency (MCC-13) | Potency (MCC-26) | Potency (C33A) | Potency (CASKI) | Potency (Es-2) | Potency (HeLa) | Potency (JEG-3) | Potency (OV90) | Potency (PA-1) | Potency (Tov-21-G) | Potency (Tov112D) | activity, negative = cell killing [1, 3] -29.4%

Oc1ccc(O)cc1
inactive: Potency (MCC-13) | Potency (C33A) | Potency (CAOV3) | Potency (CASKI) | Potency (Es-2) | Potency (HeLa) | Potency (Hek293T) | Potency (JEG-3) | Potency (OV90) | Potency (PA-1) | Potency (SKOV3) | Potency (Tov-21-G) | Potency (Tov112D) | activity, negative = cell killing [1, 2] -0.769%
active: Potency (MKL-1) 5.31 µM | Potency (MKL-2) 4.73 µM | Potency (WaGa) 1.88 µM

CC(C)(C)CC(C)(C)c1ccc(OCCOCC[N+](C)(C)Cc2ccccc2)cc1
active: Potency (MKL-1) 1.06 µM | Potency (MKL-2) 0.944 µM | Potency (UISO) 8.41 µM | Potency (WaGa) 1.5 µM | Potency (CASKI) 10 µM | Potency (PA-1) 14.1 µM | Potency (SKOV3) 12.6 µM
25.1 µM (active) and inactive: Potency (CAOV3)
inactive: Potency (MCC-13) | Potency (Es-2) | Potency (HeLa) | Potency (Hek293T) | Potency (JEG-3) | Potency (Tov112D)

N[C@H](Cc1c[nH]c2ccccc12)C(=O)O
inactive: Potency (MCC-13) | Potency (MKL-1) | Potency (MKL-2) | Potency (WaGa) | Potency (C33A) | Potency (CAOV3) | Potency (CASKI) | Potency (Es-2) | Potency (HeLa) | Potency (Hek293T) | Potency (JEG-3) | Potency (OV90) | Potency (PA-1) | Potency (SKOV3) | Potency (Tov-21-G) | Potency (Tov112D) | activity, negative = cell killing [1, 5] 21.7% | activity, negative = cell killing [1, 2] 0.799%
active: Potency ([1]; tumour line B) 35.5 µM

COC(=O)C1=C(C)NC(C)=C(C(=O)O[C@@H]2CCCN(Cc3ccccc3)C2)[C@@H]1c1cccc([N+](=O)[O-])c1
active: Potency (WaGa) 26.6 µM
inactive: Potency (MCC-13) | Potency (MKL-1) | Potency (C33A) | Potency (CASKI) | Potency (Es-2) | Potency (HeLa) | Potency (Hek293T) | Potency (JEG-3) | Potency (OV90) | Potency (PA-1) | Potency (SKOV3) | Potency (Tov-21-G) | Potency (Tov112D)

OC(CCN1CCCCC1)(c1ccccc1)c1ccccc1
inactive: Potency (MCC-13) | Potency (MKL-1) | Potency (MKL-2) | Potency (UISO) | Potency (WaGa) | Potency (C33A) | Potency (CASKI) | Potency (Es-2) | Potency (HeLa) | Potency (Hek293T) | Potency (JEG-3) | Potency (OV90) | Potency (PA-1) | Potency (SKOV3) | Potency (Tov-21-G) | Potency (Tov112D) | activity, negative = cell killing [1, 3] -13.7% | activity, negative = cell killing [1, 4] -5.27% | activity, negative = cell killing [1, 2] 4.07%
active: Potency ([1]; tumour line A) 12.6 µM

Source: PubChem BioAssay (NCATS)
